# Test results: PubChem BioAssay (Tox21)
# Several values for one entry are separate records, joined by “and”; a condition that tells them apart may be missing. Identical values can stand only once. Inconclusive results are not listed. A call without a number means that no potency is given here. Some structures have more than one record in an assay (separate samples or runs), and their calls can disagree. Activity calls are given as the source filed them. Unless noted, calls come from the whole dose curve; as a rule, active = well fitted curve in the direction sought with a large enough effect in the repeat runs; inconclusive = weak or mixed curves; inactive = no such curve, though single readings can be large; an effect the other way counts as inactive or inconclusive.
# What was measured:
# [1] = qHTS assay to identify small molecule antagonists of the glucocorticoid receptor (GR) signaling pathway - cell viability counter screen (AID 720693); note: nearly all actives have a fitted effect of over 55% in size; note: potency is the fitted concentration of half-maximal effect
# [2] = qHTS assay for identifying genotoxic compounds that show differential cytotoxicity against isogenic chicken DT40 cell lines with known DNA damage response pathways - Rev3 mutant cell line (AID 743014); note: nearly all actives have a fitted effect of over 55% in size; note: potency is the fitted concentration of half-maximal effect
# [3] = qHTS assay for identifying genotoxic compounds that show differential cytotoxicity against isogenic chicken DT40 cell lines with known DNA damage response pathways - Rad54/Ku70 mutant cell line (AID 743015); note: nearly all actives have a fitted effect of over 60% in size; note: potency is the fitted concentration of half-maximal effect
# [4] = qHTS assay to identify small molecule antagonists of the androgen receptor (AR) signaling pathway - cell viability counter screen (AID 743033; note: nearly all actives have a fitted effect of over 45% in size; note: potency is the fitted concentration of half-maximal effect)
# [5] = qHTS assay to identify small molecule antagonists of the androgen receptor (AR) signaling pathway using the MDA cell line - cell viability counter screen (AID 743041; note: nearly all actives have a fitted effect of over 45% in size; note: potency is the fitted concentration of half-maximal effect)
# Procedure, shortened: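 R1881-driven MDA-kb2 AR-luc cells, 3,000/well, were dosed with library compounds for 16 h; cell health came from CellTiter-Fluor fluorescence in the reporter wells.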
# [6] = target: Androgen receptor (Homo sapiens) (UniProt P10275); assay: qHTS assay to identify small molecule antagonists of the androgen receptor (AR) signaling pathway (AID 743035; active = well fitted inhibition curve with a large enough effect in the signal ratio in the repeat runs, not every such curve was filed as active; the % refers to the signal ratio; note: potency is the fitted concentration of half-maximal effect)
# Sequence of Androgen receptor (Homo sapiens) (P10275 whole entry, looked up): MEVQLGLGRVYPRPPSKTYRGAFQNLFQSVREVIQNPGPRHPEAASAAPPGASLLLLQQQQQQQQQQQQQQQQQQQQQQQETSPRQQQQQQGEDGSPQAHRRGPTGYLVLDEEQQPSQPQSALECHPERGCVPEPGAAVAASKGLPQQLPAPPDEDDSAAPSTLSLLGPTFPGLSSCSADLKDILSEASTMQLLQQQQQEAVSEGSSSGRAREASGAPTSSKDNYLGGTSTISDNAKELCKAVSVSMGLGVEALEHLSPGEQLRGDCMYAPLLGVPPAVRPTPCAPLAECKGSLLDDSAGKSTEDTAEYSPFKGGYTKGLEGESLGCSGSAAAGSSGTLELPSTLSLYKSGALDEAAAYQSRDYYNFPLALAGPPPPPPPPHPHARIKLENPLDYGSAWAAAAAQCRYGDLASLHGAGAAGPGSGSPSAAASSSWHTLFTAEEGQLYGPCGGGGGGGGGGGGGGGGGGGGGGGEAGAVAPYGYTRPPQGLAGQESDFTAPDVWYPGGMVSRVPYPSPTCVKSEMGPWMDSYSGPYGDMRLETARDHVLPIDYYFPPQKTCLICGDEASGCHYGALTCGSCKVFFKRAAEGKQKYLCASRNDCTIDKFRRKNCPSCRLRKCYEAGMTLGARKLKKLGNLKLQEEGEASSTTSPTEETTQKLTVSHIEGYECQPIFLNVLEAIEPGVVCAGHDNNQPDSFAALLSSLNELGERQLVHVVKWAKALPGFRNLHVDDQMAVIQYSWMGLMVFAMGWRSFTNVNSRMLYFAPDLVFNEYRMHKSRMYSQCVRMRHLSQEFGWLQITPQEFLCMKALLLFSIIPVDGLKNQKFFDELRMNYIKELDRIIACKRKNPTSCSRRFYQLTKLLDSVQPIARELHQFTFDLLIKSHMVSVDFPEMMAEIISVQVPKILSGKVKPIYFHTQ
# Procedure, shortened: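 HEK293 cells stably carrying UAS-beta-lactamase reporter, 2,000/well, given compounds plus R1881 agonist and incubated 16 h at 37C. LiveBLAzer B/G FRET substrate then added for 2 h at room temperature before fluorescence reading.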
# [7] = target: Androgen receptor (Homo sapiens) (UniProt P10275); assay: qHTS assay to identify small molecule agonists of the androgen receptor (AR) signaling pathway (AID 743036; active = well fitted activation curve with a large enough effect in the signal ratio in the repeat runs, with a control signal flat, not every such curve was filed as active; the % refers to the signal ratio)
# Procedure, shortened: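 HEK293 cells stably carrying a UAS-driven beta-lactamase reporter (GeneBLAzer AR-UAS-bla-GripTite) were plated at 2,000 cells/well, rested 4 h at 37C, then exposed to compounds in DMSO for 16 h. LiveBLAzer B/G FRET substrate was added for 2 h at room temperature; fluorescence read.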
# [8] = target: Androgen receptor (Homo sapiens) (UniProt P10275); assay: qHTS assay to identify small molecule agonists of the androgen receptor (AR) signaling pathway using the MDA cell line (AID 743040; note: nearly all actives have a fitted effect of over 20% in size)
# Procedure, shortened: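 After a 5 h incubation at 37C and 0% CO2, MDA-kb2 reporter cells were dosed with compounds in DMSO and kept 16 h under the same conditions. Luciferase activity was then read as luminescence with ONE-Glo.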
# [9] = target: Androgen receptor (Homo sapiens) (UniProt P10275); assay: qHTS assay to identify small molecule antagonists of the androgen receptor (AR) signaling pathway using the MDA cell line (AID 743042; note: nearly all actives have a fitted effect of over 55% in size; note: potency is the fitted concentration of half-maximal effect)
# Procedure, shortened: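 Antagonist mode: compounds plus R1881 agonist added to MDA-kb2 AR-luc cells, incubated 16 h at 37C. Luciferase reporter luminescence quantified, with multiplexed CellTiter-Fluor readout for cell viability.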
# [10] = qHTS assay for identifying genotoxic compounds that show differential cytotoxicity against isogenic chicken DT40 cell lines with known DNA damage response pathways - wild type cell line (AID 743012); note: nearly all actives have a fitted effect of over 60% in size; note: potency is the fitted concentration of half-maximal effect
# Procedure, shortened: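 Wild-type DT40 cells (300/well) exposed to compounds for 40 hours at 37 C/5% CO2. Viability read by CellTiter-Glo luminescence after 30 min at room temperature.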
structure (smiles),measurement,setting,value
CCN(CC)CCc1c[nH]c2ccccc12,Potency,[1],inactive
same,Potency,[2],inactive
same,Potency,[3],inactive
same,Potency,[4],inactive
same,Potency,[5],inactive
CNC(=O)Oc1cc(C)cc(C(C)C)c1,Potency,[1],inactive
same,Potency,[3],inactive
same,Potency,[4],inactive
same,Potency,[5],inactive
COc1ccc2c(c1OC)C(=O)O[C@@H]2[C@H]1c2cc3c(cc2CCN1C)OCO3,Potency,[1],inactive
same,Potency,[3],inactive
same,Potency,[4],inactive
same,Potency,[6],inactive
same,outcome,[7],inactive
same,outcome,[8],inactive
same,Potency,[5],inactive
same,Potency,[9],inactive
N#Cc1ccc(N(CC(N)=O)CC(F)(F)F)cc1C(F)(F)F,Potency,[1],inactive
same,Potency,[2],inactive
same,Potency,[4],inactive
same,Potency,[5],inactive
Cc1cc2c3c(c1)C(c1ccccc1)=N[C@@H](NC(=O)c1ccncc1)C(=O)N3CC2,Potency,[1],inactive
same,Potency,[2],61.1 µM (active)
same,Potency,[5],inactive
CCN(CC)CCN1C(=O)CN=C(c2ccccc2F)c2cc(Cl)ccc21,Potency,[1],inactive
same,Potency,[2],13.3 µM (active)
same,Potency,[3],26.6 µM (active)
same,Potency,[4],inactive
same,Potency,[5],inactive
O=C(Cl)c1ccccc1F,Potency,[1],inactive
same,Potency,[3],inactive
same,Potency,[4],inactive
same,Potency,[5],inactive
c1ccc(Nc2ccc(Nc3ccccc3)cc2)cc1,Potency,[1],inactive
same,Potency,[2],21.6 µM (active)
same,Potency,[3],24.2 µM (active)
same,Potency,[5],inactive
CCCCC/C=C\C/C=C\C/C=C\C/C=C\CCCC(=O)NCC(=O)O,"viability change, negative = cytotoxic",[1],-8.97% [at 7.04 µM] (inactive)
same,"activity change, negative = cytotoxicity",[3],4.36% [at 8.55 µM] (inactive)
same,"viability change, negative = cytotoxic",[5],-2.98% [at 8.47 µM] (inactive)
Oc1ccc([C@H]2CNCc3c2ccc(O)c3O)cc1O,Potency,[1],inactive
same,Potency,[4],inactive
same,Potency,[5],inactive
BrCC(Br)(Br)Br,Potency,[1],inactive
same,Potency,[4],inactive
same,Potency,[6],inactive
same,outcome,[7],inactive
same,outcome,[8],inactive
same,Potency,[5],inactive
same,Potency,[9],inactive
COc1ccc2[nH]cc(CCN(C(C)C)C(C)C)c2c1,Potency,[1],inactive
same,Potency,[4],inactive
same,Potency,[5],inactive
Nc1cc(Cl)ccc1Cl,Potency,[10],inactive
same,Potency,[2],inactive
same,Potency,[3],inactive
same,Potency,[4],inactive
same,Potency,[5],inactive
CCCCC(CC)COC(=O)c1ccccc1C(=O)OCC(CC)CCCC (centres undefined),Potency,[3],inactive
same,Potency,[4],inactive
Clc1ccc(C(c2ccc(Cl)cc2)C(Cl)Cl)cc1,Potency,[10],39.2 µM (active) and 19.3 µM (active)
same,Potency,[2],17.5 µM (active) and 3.86 µM (active)
same,Potency,[3],27.8 µM (active) and 10.9 µM (active)
same,Potency,[4],inactive
same,Potency,[5],inactive
Oc1cc(Cl)c(Cl)c(Cl)c1Cl,Potency,[1],21.4 µM (active)
same,Potency,[4],53.7 µM (active)
same,outcome,[8],inactive
same,Potency,[9],59.7 µM (active)
S=C=NCCc1ccccc1,Potency,[10],inactive
same,Potency,[3],inactive
same,Potency,[4],inactive
same,Potency,[6],inactive
same,outcome,[8],inactive
same,Potency,[5],inactive
same,Potency,[9],inactive
CO/N=C(/C1=NOCCO1)c1ccccc1Oc1ncnc(Oc2ccccc2Cl)c1F,Potency,[10],0.0306 µM (active)
same,Potency,[2],0.0544 µM (active)
same,Potency,[3],0.0153 µM (active)
same,Potency,[4],6.91 µM (active)
same,Potency,[5],30.6 µM (active)
CCN1CCC2(CC1)COc1cc3c(cc12)N(C(=O)c1ccc(-c2ccc(-c4nnc(C)o4)cc2C)cc1)CC3,Potency,[2],1.42 µM (active)
same,Potency,[3],1 µM (active)
same,Potency,[4],6.38 µM (active)
same,outcome,[8],inactive
same,Potency,[9],63.3 µM (active)
CCNS(=O)(=O)C(F)(F)C(F)(F)C(F)(F)C(F)(F)C(F)(F)C(F)(F)C(F)(F)C(F)(F)F,Potency,[1],inactive
same,Potency,[4],inactive
same,outcome,[7],inactive
same,outcome,[8],inactive
same,Potency,[5],inactive
same,Potency,[9],inactive
[O]=[Cr](=[O])([OH])[O][Cr](=[O])(=[O])[OH],Potency,[10],21.1 µM (active) [middle of 4 runs]
same,Potency,[4],7.83 µM (active) and 21.8 µM (active)
same,outcome,[8],inactive
same,Potency,[5],inactive
same,Potency,[9],inactive
CCC1COC(Cn2cncn2)(c2ccc(Cl)cc2Cl)O1 (centres undefined),Potency,[2],9.69 µM (active)
same,Potency,[3],19.3 µM (active)
same,Potency,[4],inactive
same,Potency,[5],inactive
C#CCC1=C(C)C(OC(=O)C2C(C=C(C)C)C2(C)C)CC1=O (centres undefined),Potency,[10],19.2 µM (active)
same,Potency,[2],30.4 µM (active)
same,Potency,[3],30.4 µM (active)
same,Potency,[5],inactive
C=CCBr,Potency,[10],inactive
same,Potency,[2],inactive
same,Potency,[3],inactive
same,Potency,[4],inactive
same,Potency,[5],inactive
CCCCCCCc1ccc(O)cc1,Potency,[10],21.7 µM (active)
same,Potency,[2],19.3 µM (active)
same,Potency,[3],19.3 µM (active)
same,Potency,[4],inactive
same,outcome,[7],inactive
same,outcome,[8],inactive
same,Potency,[5],inactive
same,Potency,[9],inactive
ClC1=C(Cl)[C@]2(Cl)[C@H]3[C@H]([C@@H]4C=C[C@H]3C4)[C@@]1(Cl)C2(Cl)Cl,Potency,[10],inactive
same,Potency,[2],inactive
same,Potency,[3],inactive
same,Potency,[4],inactive
same,Potency,[5],inactive
CCCCN(CCCC)C(=S)S,Potency,[2],inactive
same,Potency,[4],inactive
same,Potency,[5],inactive
CC1CCCC1,Potency,[10],inactive
same,Potency,[2],inactive
same,Potency,[3],inactive
same,Potency,[4],inactive
same,Potency,[5],inactive
Nc1ccc(N=Nc2ccccc2)cc1,Potency,[10],61.1 µM (active)
same,Potency,[2],61.1 µM (active)
same,Potency,[3],56.1 µM (active)
CCCCCCCCCCCCCCn1cc[n+](C)c1,Potency,[10],217 nM (active) and 241 nM (active) and inactive
same,Potency,[2],109 nM (active) and 152 nM (active) and inactive
same,Potency,[3],122 nM (active) and 135 nM (active) and inactive
same,Potency,[4],6.93 µM (active) and 24.3 µM (active) and inactive
c1ccc2c(c1)cc1ccc3cccc4ccc2c1c34,Potency,[10],inactive
same,Potency,[2],inactive
same,Potency,[3],inactive
same,Potency,[4],inactive
CC1CN1 (centres undefined),Potency,[1],inactive
same,Potency,[4],inactive
same,Potency,[5],inactive
CN1CCc2cc(Cl)c(O)cc2[C@H]2c3ccccc3CC[C@@H]21,Potency,[4],inactive
same,Potency,[5],inactive
O=C(O)CCCCCCNC1c2ccccc2CCc2ccccc21,Potency,[10],inactive
same,Potency,[2],inactive
same,Potency,[3],inactive
same,Potency,[4],inactive
same,Potency,[5],inactive
CSC(=O)c1c(C(F)F)nc(C(F)(F)F)c(C(=O)SC)c1CC(C)C,Potency,[10],34.2 µM (active)
same,Potency,[2],27.1 µM (active)
same,Potency,[3],30.5 µM (active)
same,Potency,[4],inactive
same,Potency,[5],inactive
CCOP(=S)(NC(C)C)Oc1ccccc1C(=O)OC(C)C (centres undefined),Potency,[10],15.4 µM (active)
same,Potency,[2],13.7 µM (active)
same,Potency,[3],17.2 µM (active)
same,Potency,[5],61.1 µM (active)
O=[N+]([O-])C(Br)Br,Potency,[1],inactive
same,Potency,[4],inactive
same,outcome,[7],inactive
same,outcome,[8],inactive
same,Potency,[5],inactive
same,Potency,[9],inactive
CO/N=C(\C(=O)OC)c1ccccc1CO/N=C(\C)c1cccc(C(F)(F)F)c1,Potency,[2],0.273 µM (active)
same,Potency,[3],0.273 µM (active)
same,Potency,[5],5.45 µM (active)
COC(=O)N(OC)c1ccccc1COc1ccn(-c2ccc(Cl)cc2)n1,Potency,[10],0.193 µM (active)
same,Potency,[2],0.243 µM (active)
same,Potency,[3],0.217 µM (active)
same,Potency,[4],0.871 µM (active)
same,Potency,[5],1.72 µM (active)
O=S1(=O)OCC2C(CO1)C1(Cl)C(Cl)=C(Cl)C2(Cl)C1(Cl)Cl (centres undefined),Potency,[10],24.3 µM (active)
same,Potency,[2],10.9 µM (active)
same,Potency,[3],27.3 µM (active)
O=S1OCC2C(CO1)C1(Cl)C(Cl)=C(Cl)C2(Cl)C1(Cl)Cl (centres undefined),Potency,[10],54.5 µM (active) and 24.3 µM (active)
same,Potency,[2],30.7 µM (active) and 34.3 µM (active)
same,Potency,[3],48.6 µM (active) and 48.5 µM (active)
same,Potency,[4],49 µM (active)
same,Potency,[6],38.9 µM (active) and 48.9 µM (active)
same,outcome,[8],inactive
same,Potency,[5],inactive
O=S(=O)(NS(=O)(=O)C(F)(F)F)C(F)(F)F,Potency,[10],inactive
same,Potency,[2],inactive
same,Potency,[3],inactive
same,Potency,[4],inactive
same,Potency,[5],inactive
CCC(C)c1cccc(C(C)CC)c1O (centres undefined),Potency,[1],inactive
same,Potency,[4],inactive
same,Potency,[5],inactive
C[C@H]1[C@H](c2ccc(Cl)cc2)SC(=O)N1C(=O)NC1CCCCC1,Potency,[1],inactive
same,Potency,[4],inactive
same,outcome,[7],inactive
same,outcome,[8],inactive
same,Potency,[5],inactive
N#Cc1c[nH]cc1-c1cccc2c1OC(F)(F)O2,Potency,[10],13.7 µM (active)
same,Potency,[2],8.63 µM (active)
same,Potency,[3],13.7 µM (active)
NC1CCC(CC2CCC(N)CC2)CC1 (centres undefined),Potency,[1],inactive
same,Potency,[4],inactive
same,Potency,[5],47.7 µM (active)
